Only some compounds are listed: those with a hit (about 1.6% of all), similar ones and a draw of the others.
ugtP null kill: kills S. aureus RN4220 lacking UgtP. S. aureus RN4220 ugtP deletion, OD600 growth, 16 h. growth inhibition, % (no concentration beside the values). 0.54% of 330,000 active; in the data active = growth inhibition above about 68%
Sa RN4220 lethal: kills Staphylococcus aureus RN4220. inhibition, % (test concentration not listed). 0.33% of 330,000 active. S. aureus RN4220 growth, OD600, 16 h; in the data active = inhibition above about 85%
RecA intein inh: inhibitors of M. tuberculosis RecA intein splicing; P9WHJ3; cell-free RecA intein splicing, fluorescence; inhibition, % (no concentration beside the values); 0.75% of 290,000 active; in the data active = inhibition above about 30%
Target sequence (P9WHJ3 whole entry, looked up): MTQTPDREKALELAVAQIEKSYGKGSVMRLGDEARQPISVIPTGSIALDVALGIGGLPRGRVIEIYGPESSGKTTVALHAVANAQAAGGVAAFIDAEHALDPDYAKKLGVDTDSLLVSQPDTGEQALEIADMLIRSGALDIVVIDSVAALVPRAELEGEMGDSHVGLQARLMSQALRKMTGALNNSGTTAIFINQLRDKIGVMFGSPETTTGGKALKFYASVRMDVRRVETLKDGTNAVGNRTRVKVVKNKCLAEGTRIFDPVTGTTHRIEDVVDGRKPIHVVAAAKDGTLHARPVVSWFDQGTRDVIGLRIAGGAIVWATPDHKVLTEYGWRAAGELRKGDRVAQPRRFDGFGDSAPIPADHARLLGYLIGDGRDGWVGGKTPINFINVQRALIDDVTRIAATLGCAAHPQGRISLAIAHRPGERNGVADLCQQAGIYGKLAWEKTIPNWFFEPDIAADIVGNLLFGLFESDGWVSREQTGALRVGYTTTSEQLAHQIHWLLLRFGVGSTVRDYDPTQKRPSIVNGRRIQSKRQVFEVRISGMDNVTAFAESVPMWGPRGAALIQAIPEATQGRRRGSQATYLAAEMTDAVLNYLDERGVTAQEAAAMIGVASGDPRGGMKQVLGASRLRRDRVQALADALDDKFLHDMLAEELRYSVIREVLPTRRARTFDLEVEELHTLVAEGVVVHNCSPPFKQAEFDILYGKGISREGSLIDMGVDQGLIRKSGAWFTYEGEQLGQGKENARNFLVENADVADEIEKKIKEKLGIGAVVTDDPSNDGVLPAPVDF
Mtb hypoxia rep: Mtb hypoxia fluorescent reporter inhibition | M. tuberculosis hypoxia-regulated fluorescent reporter, fluorescence | 0.1% of 300,000 active | fluorescence inhibition, % (no concentration beside the values); in the data active = fluorescence inhibition mostly above about 23%, no sharp cut-off; inactive = mostly below about 17%
CCHFV vOTU inh: CCHFV vOTU protease inhibition | Pep-AMC fluorescence | inhibition, % at 11.5 µM | 0.55% of 370,000 active | AID 651958; in the data active = inhibition above about 30%
BJeLR viability: BJeLR cell viability loss. BJeLR (HRASV12) viability, CellTiter-Glo ATP luminescence, 48 h. 0.17% of 300,000 active. inhibition, % (test concentration not listed); in the data active = inhibition above about 50%
GFP chromophore: counter-screen GFP chromophore formation inhibition. shares compounds with RecA intein inh. cell-free GFP chromophore formation, fluorescence. EC50, µM. 83% of 2,100 active; call rule not given here
Numbers stand for hits; . = inactive; / = not tested or not shown.

SMILES | ugtP null kill | Sa RN4220 lethal | RecA intein inh | Mtb hypoxia rep | CCHFV vOTU inh | BJeLR viability | GFP chromophore
CCC(C)C(Nc1nc(-c2ccccc2)nc2c1oc1ccccc12)C(=O)O (configuration not stated) | . | . | / | . | / | / | /
COC(=O)Cc1[nH]nc2c1C(c1c[nH]c3ccccc13)C(C#N)=C(N)O2 (configuration not stated) | . | . | 86.5 | . | . | . | .
C=CCOC(=O)C1=C(C)NC(=O)NC1c1ccc(OC(=O)c2ccco2)c(OC)c1 (configuration not stated) | . | . | 31.2 | . | . | . | .
Cc1cc([N+](=O)[O-])nn1CCCC(=O)Nc1cc(Oc2ccccc2)cc([N+](=O)[O-])c1 | . | . | . | . | . | . | /
O=C(CN1C(=O)SC(=Cc2ccc(N3CCOCC3)cc2)C1=O)N1CCOCC1 | . | . | / | . | / | / | /
Nc1ncnc2c1nc(Br)n2C1OC2COP(=O)(O)OC2C1O (configuration not stated) | . | . | / | . | / | / | /
CCc1ccc(C2C(C#N)=C(N)C(C#N)(C#N)C3=CCC(C(C)(C)C)CC32)cc1 (configuration not stated) | . | . | 30.4 | . | / | . | 15.2
Cc1[nH]nc2c1C(c1cn[nH]c1-c1ccc(F)cc1)C(C#N)=C(N)O2 (configuration not stated) | . | . | 65 | / | . | . | 18
COC(=O)Cc1[nH]nc2c1C(c1ccc(O)c(OC)c1)C(C#N)=C(N)O2 (configuration not stated) | . | . | 76.8 | . | . | . | 30.9
CN1c2ccccc2C(C)(C)C12C=Nc1c(ccc3ccccc13)O2 (configuration not stated) | . | . | 78.9 | / | . | . | 25.1
N#CC1(NC(=O)COC(=O)c2ccccc2[N+](=O)[O-])CCCCC1 | . | . | . | . | . | . | /
O=C1C=C(NCCN2CCOCC2)C(=O)c2cnccc21 | / | / | 96 | / | / | . | 1
COC(=O)C1CC(c2ccccc2)C(C)C1(C)C (configuration not stated) | . | . | / | . | / | / | /
Cc1ccccc1C(=O)N[C@H](C(=O)N1CCC[C@H]1C(=O)NCCc1ccccc1Cl)C1CCCCC1 | / | / | / | / | . | / | /
CCOC(=O)NCc1ccc2c(c1)cc(C)n2C | . | . | . | . | . | . | /
CC1CN(C(C)CO)C(=O)Cc2cc(NC(=O)CCC(F)(F)F)ccc2OC1CN(C)S(C)(=O)=O (configuration not stated) | . | . | / | . | / | / | /
Oc1[nH]c(=S)sc1C=C1N=c2ccccc2=N1 | . | . | 57 | . | . | . | .
CN(C)CCSc1nc(-c2ccccc2)nc2c1CCCC2 | . | . | / | . | . | . | /
O=C(CCc1ccccc1)Nc1cccnc1 | . | . | . | . | . | . | /
COc1ccc(C2C=CCN(C(=O)C3CCCC3)CC(=O)N2Cc2ccc(F)cc2)cc1 (configuration not stated) | . | . | / | . | / | / | /
CCCc1[nH]nc2c1C(c1ccsc1)C(C#N)=C(N)O2 (configuration not stated) | . | . | 66 | . | . | . | 29
Cc1ccc2c(c1)S/C(=C/c1ccc[n+](C)c1)N2CCO | . | . | . | . | . | . | /
COc1ccc(C2CC(c3ccncc3)=NN2c2ccc(S(N)(=O)=O)cc2)cc1 (configuration not stated) | . | . | / | . | . | / | /
C/C(CC(=O)Nc1cc(C)ccn1)=N\NC(=O)COc1cccc(C)c1 | / | / | 94 | / | / | . | 7
CCN1C(=O)C2C(c3ccc(C)cc3)N3C(=O)N(c4ccc(C)cc4)C(=O)[C@@]3(C)C2C1=O (some centres not stated) | . | . | / | . | / | / | /
SMILES | ugtP null kill | Sa RN4220 lethal | RecA intein inh | Mtb hypoxia rep | CCHFV vOTU inh | BJeLR viability | GFP chromophore
CCC(CC)C(=O)NCc1ccc2c(c1)cc(C)n2C | . | . | 31 | . | . | . | .
CCC(=O)[C@@]1(C)C(C)CC2C3CCC4=CC(=O)C=C[C@]4(C)C3C(O)C[C@@]21C (some centres not stated) | . | . | / | . | / | / | /
O=c1c2ccccc2nc(C=Cc2cccc([N+](=O)[O-])c2)n1CCO | . | . | / | . | / | / | /
CCN(CC)C(=O)c1ccc2c(c1[N+](=O)[O-])C(=O)c1ccccc1C2=O | / | / | 42 | / | / | . | .
CC(=O)c1cccc(NC(=O)CSc2ncc(C(=O)Nc3ccccc3)c(=O)n2C)c1 | . | . | 37 | . | . | . | .
COc1cc(C2C(C#N)=C(N)Oc3n[nH]c(-c4cccnc4)c32)cc(Br)c1O (configuration not stated) | . | . | 81 | . | . | . | 14
